Laboratory results as given in PubChem BioAssay (NCI).
About 83,000 compounds went through this panel and 20% of them were active in at least one assay; those are over-represented in the sample as a whole.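 Method: cells in 96-well plates; compound added at one concentration; 48 h incubation; percent growth measured; values under 10 scored active.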 Calls of active or inactive are those of the source.

Experiments:
Assay in all cases: NCI-60 one-dose screen, 48 h (100 = growth as untreated, 0 = no growth, -100 = all killed)
Conditions in all cases: 10 µM unless noted
HCT-15 colon = system: HCT-15 colon
HT29 colon = system: HT29 colon
SNB-75 CNS = system: SNB-75 CNS
SNB-19 CNS = system: SNB-19 CNS
U251 CNS = system: U251 CNS
PC-3 prostate = system: PC-3 prostate
SK-MEL-5 melanoma = system: SK-MEL-5 melanoma
UACC-62 melanoma = system: UACC-62 melanoma
LOX IMVI melanoma = system: LOX IMVI melanoma
SK-MEL-28 melanoma = system: SK-MEL-28 melanoma

Measured: growth

Cc1ccc(/C(N)=N/C(N)=N/c2nc3ccccc3s2)cc1
active: LOX IMVI melanoma -17%
inactive: HCT-15 colon 52.2% | HT29 colon 110% | SNB-75 CNS 96.5% | SNB-19 CNS 95.3% | U251 CNS 82% | PC-3 prostate 63.5% | SK-MEL-5 melanoma 91% | UACC-62 melanoma 91.9% | SK-MEL-28 melanoma 116%

O=C(CCCCCC/C=C\c1csc(Br)n1)NO
inactive: HCT-15 colon 90.9% | HT29 colon 84.5% | SNB-75 CNS 64.8% | SNB-19 CNS 97% | U251 CNS 91.4% | PC-3 prostate 82% | SK-MEL-5 melanoma 97.1% | UACC-62 melanoma 74.5% | LOX IMVI melanoma 70.1% | SK-MEL-28 melanoma 92.4%

Cc1ccc2c(n1)C(=O)C(Cl)=C(Nc1ccc(C(F)(F)F)cc1)C2=O
inactive: HT29 colon 96.8% | SNB-75 CNS 115% | SNB-19 CNS 97.5% | U251 CNS 91.5% | PC-3 prostate 72.4% | SK-MEL-5 melanoma 95.3% | UACC-62 melanoma 96.6% | SK-MEL-28 melanoma 51%
active: HCT-15 colon -58.6% | LOX IMVI melanoma -57.1%

CC1CC(=O)C2=C(C1)Nc1ccc(Br)cc1CC2c1c[nH]c2ccc(Br)cc12 (stereo not given)
inactive: HCT-15 colon 27.1% | HT29 colon 11.1% | SNB-19 CNS 54.7% | U251 CNS 53.1% | PC-3 prostate 31.3% | SK-MEL-5 melanoma 66.1% | UACC-62 melanoma 42.1% | LOX IMVI melanoma 34.9% | SK-MEL-28 melanoma 57.2%
active: SNB-75 CNS -7.47%

O=C(/C=C/c1ccc(F)cc1)Nc1cccc2cccnc12
inactive: HCT-15 colon 75.4% | HT29 colon 105% | SNB-75 CNS 106% | SNB-19 CNS 109% | U251 CNS 102% | PC-3 prostate 98.5% | SK-MEL-5 melanoma 98.7% | UACC-62 melanoma 91.8% | LOX IMVI melanoma 121% | SK-MEL-28 melanoma 109%

Cc1[nH]c(C(=O)Nc2ccc(C(=O)NCC3CCNCC3)cc2OC(C)C)c(Cl)c1Cl
inactive: HCT-15 colon 93.7% | HT29 colon 40.6% | SNB-75 CNS 44.8% | SNB-19 CNS 64.2% | PC-3 prostate 61.6% | SK-MEL-5 melanoma 95.9% | UACC-62 melanoma 98.8% | SK-MEL-28 melanoma 83.9%
active: U251 CNS 8.95% | LOX IMVI melanoma 9.32%

CC1=C(SCC(=O)OCCCCCC(C)C)C(=O)c2ccccc2C1=O
inactive: HCT-15 colon 89.3% | HT29 colon 106% | SNB-75 CNS 91.1% | SNB-19 CNS 91.1% | U251 CNS 92% | PC-3 prostate 68.8% | SK-MEL-5 melanoma 91.8% | UACC-62 melanoma 86.2% | LOX IMVI melanoma 93.2% | SK-MEL-28 melanoma 110%

O=C1[C@H]2Cc3c([nH]c4ccccc34)[C@H](c3ccc(Cl)cc3)N2C(=O)CN1C1CCN(CC2CCCCC2)CC1
active: HT29 colon -21.9% | LOX IMVI melanoma -79.5%
inactive: HCT-15 colon 28.6% | SNB-75 CNS 41.4% | SNB-19 CNS 76% | U251 CNS 49.2% | PC-3 prostate 52.9% | SK-MEL-5 melanoma 37.8% | UACC-62 melanoma 93.4% | SK-MEL-28 melanoma 83.2%

CN(C)CC(=O)Nc1nc(-c2cccc(NS(=O)(=O)c3cccc4c(N(C)C)cccc34)c2)cs1
inactive: HCT-15 colon 75.8% | HT29 colon 94.3% | SNB-75 CNS 95.6% | SNB-19 CNS 88.8% | U251 CNS 83.4% | PC-3 prostate 72% | SK-MEL-5 melanoma 63.4% | UACC-62 melanoma 72.5% | LOX IMVI melanoma 95.3% | SK-MEL-28 melanoma 104%

Cc1ccc(N2CCN(C3=C(Cl)C(=O)c4ncccc4C3=O)CC2)cc1
active: LOX IMVI melanoma -32.6%
inactive: HCT-15 colon 21% | HT29 colon 106% | SNB-75 CNS 99.1% | SNB-19 CNS 70.3% | U251 CNS 72.4% | PC-3 prostate 63.3% | SK-MEL-5 melanoma 90.4% | UACC-62 melanoma 29.2% | SK-MEL-28 melanoma 80.9%

O=C(Nc1ccccc1)Nc1nc2ccc([N+](=O)[O-])cc2[nH]1
inactive: HCT-15 colon 40.9% | HT29 colon 84.4% | SNB-75 CNS 84.9% | SNB-19 CNS 66.3% | U251 CNS 55.5% | PC-3 prostate 45.8% | SK-MEL-5 melanoma 40.4% | UACC-62 melanoma 44% | LOX IMVI melanoma 57.2% | SK-MEL-28 melanoma 61.6%

O=C(CCCCCCNC(=O)C(O)(O)C(F)(F)F)Nc1ccc(Br)cc1
active: HT29 colon 2.18% | U251 CNS -21.3% | SK-MEL-5 melanoma -68.3% | UACC-62 melanoma -50% | LOX IMVI melanoma -75.2% | SK-MEL-28 melanoma 9.41%
inactive: HCT-15 colon 20.8% | SNB-75 CNS 33.9% | SNB-19 CNS 14.7% | PC-3 prostate 31.6%

CN1CCN(Cc2ccc(NC(=O)c3cncc(C#Cc4cnc5ccc(OCCCS(C)(=O)=O)nn45)c3)cc2C(F)(F)F)CC1
active: HCT-15 colon 3.14% | HT29 colon -10.8% | SNB-75 CNS -91.7% | SNB-19 CNS 1.67% | U251 CNS -4.26% | PC-3 prostate 1.61% | SK-MEL-5 melanoma -57% | UACC-62 melanoma -57.3% | LOX IMVI melanoma -82.6% | SK-MEL-28 melanoma -21.8%

CNC(=O)c1cc(N2CCc3cc(NC(=O)Nc4ccc(N5CCN(C)CC5)c(C(F)(F)F)c4)ccc32)ccn1
inactive: HCT-15 colon 29.1% | HT29 colon 21.8% | SNB-75 CNS 75.1% | SNB-19 CNS 81.5% | U251 CNS 52.7% | PC-3 prostate 59.7% | SK-MEL-5 melanoma 85.8% | UACC-62 melanoma 104%
active: LOX IMVI melanoma -77.5% | SK-MEL-28 melanoma 7.33%

COc1cc(OC)cc(-c2cc(-c3c[nH]c4ccccc34)nc(-c3c[nH]c4ccccc34)c2C#N)c1
inactive: HCT-15 colon 102% | HT29 colon 108% | SNB-75 CNS 87.6% | SNB-19 CNS 96.6% | U251 CNS 100% | PC-3 prostate 93.6% | SK-MEL-5 melanoma 98.5% | UACC-62 melanoma 93.6% | LOX IMVI melanoma 82.7% | SK-MEL-28 melanoma 101%

COc1cc(-c2nc(-c3ccccc3)[nH]c2-c2ccnc(NCCCNS(=O)(=O)c3ccc(C)cc3)n2)ccc1F
inactive: HCT-15 colon 62.9% | HT29 colon 69.5% | SNB-75 CNS 105% | SNB-19 CNS 104% | U251 CNS 88.6% | PC-3 prostate 55% | SK-MEL-5 melanoma 84.4% | UACC-62 melanoma 97.5% | LOX IMVI melanoma 83.4% | SK-MEL-28 melanoma 101%

CCOC(=O)c1c(NCC(=O)Nc2cccc([N+](=O)[O-])c2)sc(C(C)=O)c1C
active: HCT-15 colon -6.35% | HT29 colon -35.3% | SNB-75 CNS -0.605% | SNB-19 CNS 9.51% | U251 CNS -13.2% | PC-3 prostate -14.5% | SK-MEL-5 melanoma -82.9% | UACC-62 melanoma -19.6% | LOX IMVI melanoma -38.1% | SK-MEL-28 melanoma 2.62%

O=C1[C@H]2Cc3c([nH]c4ccccc34)[C@H](c3ccc(Br)cc3)N2C(=O)CN1C1CCN(CC2CCCCC2)CC1
inactive: HCT-15 colon 38.8% | HT29 colon 11% | SNB-75 CNS 52.6% | SNB-19 CNS 83.3% | U251 CNS 55.9% | PC-3 prostate 60.2% | SK-MEL-5 melanoma 69.6% | UACC-62 melanoma 96.7% | SK-MEL-28 melanoma 97.6%
active: LOX IMVI melanoma -69.2%

O=C(Nc1cccc(Cl)c1)Nc1nc2cc([N+](=O)[O-])ccc2o1
inactive: HCT-15 colon 29.4% | HT29 colon 71.6% | SNB-75 CNS 72.9% | SNB-19 CNS 31.3% | U251 CNS 23.3% | PC-3 prostate 29.8% | SK-MEL-5 melanoma 15.7% | UACC-62 melanoma 29.1% | LOX IMVI melanoma 40.4% | SK-MEL-28 melanoma 36.2%

Cn1cc(-c2cc3ncnc(Nc4ccc(NC(=O)Nc5cc(C(C)(C)C)on5)cc4)c3s2)cn1
inactive: HCT-15 colon 27.9% | HT29 colon 16.7% | SNB-19 CNS 56.4% | U251 CNS 37.9% | PC-3 prostate 28.5% | SK-MEL-5 melanoma 20.8% | UACC-62 melanoma 22.2% | SK-MEL-28 melanoma 15%
active: SNB-75 CNS 6.15% | LOX IMVI melanoma 6.08%

NS(=O)(=O)c1cccc(Nc2nc(SCC(=O)c3ccc(Cl)cc3)nc3c2CCC3)c1
inactive: HCT-15 colon 96.7% | HT29 colon 109% | SNB-75 CNS 87% | SNB-19 CNS 62.5% | U251 CNS 63.9% | PC-3 prostate 93.9% | SK-MEL-5 melanoma 94.9% | UACC-62 melanoma 97.1% | LOX IMVI melanoma 86.2% | SK-MEL-28 melanoma 104%

CSc1ccc(/C(=N/N=C(N)N)c2ccc(F)cc2)cc1
inactive: SNB-75 CNS 44.2% | SNB-19 CNS 25.7% | U251 CNS 11.2% | PC-3 prostate 20% | UACC-62 melanoma 36.2% | SK-MEL-28 melanoma 60.9%
active: HCT-15 colon 6.59% | HT29 colon 4.2% | SK-MEL-5 melanoma -11.3% | LOX IMVI melanoma 5.46%

O=c1c2cc(-c3ccc(F)cc3F)ccc2n(O)c(=O)n1-c1cccc(C(F)(F)F)c1
inactive: HCT-15 colon 10.5% | HT29 colon 62.9% | SNB-19 CNS 10.5% | LOX IMVI melanoma 12.5% | SK-MEL-28 melanoma 27.2%
active: SNB-75 CNS -19.4% | U251 CNS 5.79% | PC-3 prostate -0.871% | SK-MEL-5 melanoma -59.7% | UACC-62 melanoma -0.381%

C(=N\Nc1nc(N/N=C/c2ccc3c(c2)OCO3)nc(N2CCCCC2)n1)/c1ccc2c(c1)OCO2
inactive: HCT-15 colon 33.8% | HT29 colon 38.2% | SNB-75 CNS 113% | SNB-19 CNS 80.3% | U251 CNS 81.4% | PC-3 prostate 73.6% | SK-MEL-5 melanoma 96.8% | UACC-62 melanoma 102% | LOX IMVI melanoma 47.9% | SK-MEL-28 melanoma 109%

N/C(=N\C(N)=N\c1nc2ccccc2s1)c1ccc(Cl)cc1
inactive: HCT-15 colon 37.1% | HT29 colon 98.4% | SNB-75 CNS 99.1% | SNB-19 CNS 84% | U251 CNS 26.8% | PC-3 prostate 43.9% | SK-MEL-5 melanoma 99.7% | UACC-62 melanoma 81.9% | LOX IMVI melanoma 20.8% | SK-MEL-28 melanoma 95.5%

CN1CCN(c2ccc(Nc3nc(NCCNS(=O)(=O)c4ccc(Cl)cc4)c4sccc4n3)cc2)CC1
inactive: HCT-15 colon 47.7% | HT29 colon 44.3% | SNB-75 CNS 72.9% | SNB-19 CNS 104% | U251 CNS 60.1% | PC-3 prostate 81.8% | SK-MEL-5 melanoma 93.6% | UACC-62 melanoma 98.5% | LOX IMVI melanoma 92% | SK-MEL-28 melanoma 94.5%

Cc1ccc(-c2cc3nc(C(Cl)Cl)nc(-c4ccc(S(=O)(=O)N(C)C)cc4)n3n2)cc1
inactive: HCT-15 colon 74.9% | HT29 colon 66.5% | SNB-75 CNS 108% | SNB-19 CNS 89.4% | U251 CNS 83.8% | PC-3 prostate 91.7% | SK-MEL-5 melanoma 91.5% | UACC-62 melanoma 88.9% | LOX IMVI melanoma 45.7% | SK-MEL-28 melanoma 99.5%
